T cruzi growth-1: blocks T. cruzi growth in NIH3T3 culture; T. cruzi beta-gal in NIH3T3, GalScreen luminescence, 90 h; inhibition, % at 8.34 µM; AID 624255; actives 5.9% (n = 77,000);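 active means mean inhibition above about 93%, with at least 55% of replicates each passing it, limit read from the data, passing the limit was not always enough; inconclusive means only one of those two conditions holds; inactive means neither condition holds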
C diff growth: inhibitors of Clostridium difficile growth; Clostridium difficile clinical isolate growth, OD600, 24 h; active compounds read low; growth activity, negative = inhibition, % at 16 µg/mL (by protocol); actives 0.25% (n = 86,000); AID 1259249;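 active means mean growth activity at or below -80% and every replicate also at or below -80%; inconclusive means mean at or below -80% but some replicate above -80%; inactive means mean growth activity above -80%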;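 further: 0% = DMSO wells and -100% = levofloxacin 16 µg/mL wells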
T cruzi growth-2: blocks T. cruzi growth in NIH3T3 host cells; shares compounds with T cruzi growth-1; T. cruzi beta-gal in NIH3T3, GalScreen luminescence, 90 h; inhibition, % at 8.35 µM; actives 72% (n = 5,600);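 active means mean replicate inhibition above about 95% and at least 55% of replicates individually reaching it, limit read from the data; inconclusive means only one of the two criteria is met; inactive means neither criterion is met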
T cruzi growth-3: inhibitors of T. cruzi proliferation; inhibition, % at 2.09 µM; actives 21% (n = 5,600); shares compounds with T cruzi growth-1; AID 651740; T. cruzi beta-gal in NIH3T3, GalScreen luminescence, 90 h;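 active means mean inhibition above about 95%, with at least 55% of replicates also reaching it, limit read from the data; inconclusive means meets just one of the two conditions; inactive means meets neither condition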;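 further: plate controls were neutral control median for no effect and positive control median for full effect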
3T3 cytotox: kills mouse NIH/3T3 fibroblasts; shares compounds with T cruzi growth-1; NIH/3T3 viability, CellTiter-Glo ATP luminescence, 90 h; cytotoxicity (signal decrease), % at 8.35 µM; actives 14% (n = 5,600);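 active means mean signal decrease across replicates above about 35% based on untreated-well scatter, with enough replicates individually passing, limit read from the data; inconclusive means no rule stated though some were filed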;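 further: 0% = median of neutral control wells and 100% = median of positive control wells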
3T3 cytotox 2: kills mouse NIH/3T3 fibroblasts; shares compounds with T cruzi growth-1; NIH/3T3 viability, CellTiter-Glo ATP luminescence, 90 h; inhibition, % at 24.9 µM; actives 56% (n = 5,600); AID 651744;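 active means mean loss of cell viability signal at or above a set limit, and enough replicates individually reaching it; inconclusive means meets only the mean limit or only the replicate share; inactive means meets neither condition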;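 further: 0% = median of neutral control wells and 100% = median of positive control wells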
* marks the source's active call; other numbers are inactive results; ? = inconclusive; · = not tested or not shown. The full list was thinned out, with hits kept by preference.

SMILES	T cruzi growth-1	C diff growth	T cruzi growth-2	T cruzi growth-3	3T3 cytotox	3T3 cytotox 2
C[C@H](CO)N1C[C@H](C)[C@@H](CN(C)C(=O)Nc2cccc3ccccc23)Oc2ccc(NC(=O)C3CCCCC3)cc2CC1=O	7	-6	·	·	·	·
Cc1ccc(-c2ccc3c(c2)O[C@@H](CN(C)Cc2cccnc2)[C@H](C)CN([C@@H](C)CO)S3(=O)=O)cc1	117*	-14	98*	96*	51*	100*
CC(C)NC[C@H]1[C@H](c2ccc(C3=CCCCC3)cc2)[C@@H](CO)N1C(=O)NC(C)C	98*	43	104*	48	33	104*
O=C(Nc1cccc(F)c1)N[C@@H]1CC[C@@H](CCNS(=O)(=O)c2cccc(Cl)c2)O[C@@H]1CO	121*	·	56	-9	-27	-5
COc1ccc(S(=O)(=O)Nc2ccc3c(c2)CC(=O)N([C@H](C)CO)C[C@H](C)[C@H](CN(C)S(C)(=O)=O)O3)cc1	5	0	·	·	·	·
C[C@H](CO)N1C[C@H](C)[C@@H](CN(C)S(=O)(=O)c2cccc(F)c2)Oc2ncc(C#CC3CCCCC3)cc2C1=O	·	7	·	·	·	·
Cc1ccc(S(=O)(=O)Nc2ccc3c(c2)C(=O)N([C@H](C)CO)C[C@H](C)[C@H](CN(C)S(=O)(=O)c2ccc(F)cc2)OCCCC[C@H](C)O3)cc1	120*	-5	103*	107*	-12	16
C[C@@H]1CN([C@H](C)CO)S(=O)(=O)c2ccc(C#CC3CCCC3)cc2O[C@@H]1CN(C)S(C)(=O)=O	110	·	·	·	·	·
C[C@H](CO)N1C[C@H](C)[C@H](CN(C)Cc2cccnc2)Oc2cc(C3=CCCCC3)ccc2S1(=O)=O	·	7	·	·	·	·
C[C@@H]1CN([C@H](C)CO)S(=O)(=O)c2ccc(C3=CCCCC3)cc2O[C@@H]1CN(C)C(=O)c1ccc(F)cc1	113*	0	107*	91	18	101*
CCCNC(=O)Nc1ccc2c(c1)C(=O)N(C)C[C@H](OC)[C@H](C)CN(Cc1ccccn1)[C@@H](C)CO2	8	-3	·	·	·	·
O=C(C[C@H]1C[C@H]2c3cc(NS(=O)(=O)c4ccc(F)cc4)ccc3O[C@H]2[C@@H](CO)O1)NCc1cccc(F)c1	-29	1	·	·	·	·
C[C@H](NC(=O)[C@H]1[C@H](CO)[C@H]2Cn3c(cccc3=O)[C@@H]1N2Cc1ccncc1)c1ccccc1	21	-4	·	·	·	·
Cc1cccc(-c2ccc([C@H]3[C@H](CO)N4CCCCN(S(=O)(=O)c5cccc(C)c5)C[C@@H]34)cc2)c1	98*	21	91	101*	115*	106*
C[C@H]1CN([C@@H](C)CO)C(=O)c2ccccc2-c2ccccc2CO[C@H]1CN(C)C(=O)Nc1cccc(Cl)c1Cl	·	52	·	·	·	·
CO[C@@H]1CN(C)C(=O)c2cc(NC(C)=O)ccc2OC[C@H](C)N(C(=O)C2CCC2)C[C@H]1C	·	-4	·	·	·	·
N#C[C@H]1[C@@H](c2ccc(C3=CCCCC3)cc2)[C@H](CO)N1C(=O)NC1CCCCC1	100*	1	105*	83	41*	54*
CCCNC(=O)N1[C@H](C(=O)N2CCCCC2)[C@@H](CO)[C@@H]2Cn3c(ccc(-c4ccc(F)cc4)c3=O)[C@@H]21	98*	-9	17	-19	-14	6
COc1ccc(NC(=O)N2CCCCN3[C@H](CO)[C@H](c4ccc(C#Cc5ccccc5)cc4)[C@@H]3C2)cc1	62	-15	·	·	·	·
C[C@H](CO)N1C[C@H](C)[C@H](CN(C)C(=O)Nc2cccc3ccccc23)Oc2ncc(-c3cccc(F)c3)cc2C1=O	·	25	·	·	·	·
C[C@@H]1CN([C@H](C)CO)S(=O)(=O)c2ccc(-c3cccnc3)cc2O[C@@H]1CN(C)Cc1cccnc1	42	6	·	·	·	·
Cc1ccc(S(=O)(=O)Nc2ccc3c(c2)C(=O)N([C@H](C)CO)C[C@H](C)[C@@H](CN(C)C(=O)Nc2ccc(F)cc2)OCCCC[C@H](C)O3)cc1	56	·	·	·	·	·
COc1ccc(-c2ccc([C@@H]3[C@@H](C#N)N(C(=O)CN(C)C)[C@@H]3CO)cc2)cc1	108*	-6	77	3	28	22
O=C(Nc1cccc(F)c1)N1CCCCN2[C@H](C1)[C@@H](c1ccc(C#CC3CC3)cc1)[C@@H]2CO	85	47	·	·	·	·
C[C@H](CO)N1C[C@H](C)[C@H](CN(C)C(=O)Nc2cccc3ccccc23)Oc2ncc(-c3cccc(C(F)(F)F)c3)cc2C1=O	107*	·	100*	54	44*	104*
